# Reference: publication PMC7862700, “An all-to-all approach to the identification of sequence-specific readers for epigenetic DNA modifications on cytosine”
# Tests used:
# Assay in all cases: DAPPL (digital affinity profiling via proximity ligation, sequencing); 10 mM Tris-HCl pH 7.5, 50 mM NaCl, 1 mM DTT, 4% glycerol, room temperature, 30 min; GST-TFs on glutathione beads, 16-mer random dsDNA library, 0.1% formaldehyde crosslink after washing; high values mean tight binding
# FEV = target: T1, FEV (Homo sapiens, UniProt Q99581 1-238); conditions: protein: recombinant; tags: N-terminal GST; dsDNA, one strand shown
# T1 sequence: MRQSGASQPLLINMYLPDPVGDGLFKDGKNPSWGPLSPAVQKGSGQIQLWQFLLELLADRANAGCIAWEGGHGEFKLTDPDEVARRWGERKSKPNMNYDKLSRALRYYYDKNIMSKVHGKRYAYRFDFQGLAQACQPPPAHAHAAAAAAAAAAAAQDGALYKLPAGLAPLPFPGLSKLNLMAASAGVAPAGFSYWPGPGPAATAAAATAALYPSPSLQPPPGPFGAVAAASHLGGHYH
# How it was run: (§1)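 Binding signal is each hexamer's read frequency for a factor divided by its frequency in the tag-only sample. The factors were GST-fused human transcription factors from yeast, captured on glutathione beads, DNA-barcoded and pooled with that sample. Pools were incubated with 200 nmole of a random double-stranded 16-mer DNA library in Tris/NaCl/DTT/glycerol buffer at room temperature for 30 min, then washed, crosslinked with 0.1% formaldehyde, proximity-ligated with BsaI/T4 ligase (1 h, 37 °C), PCR-amplified and sequenced on an Illumina NextSeq500.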
# ETV5 = ETV5 (Homo sapiens, UniProt P41161 1-510); conditions: protein: recombinant; tags: N-terminal GST; dsDNA, one strand shown
# Chain of ETV5 (P41161 whole entry): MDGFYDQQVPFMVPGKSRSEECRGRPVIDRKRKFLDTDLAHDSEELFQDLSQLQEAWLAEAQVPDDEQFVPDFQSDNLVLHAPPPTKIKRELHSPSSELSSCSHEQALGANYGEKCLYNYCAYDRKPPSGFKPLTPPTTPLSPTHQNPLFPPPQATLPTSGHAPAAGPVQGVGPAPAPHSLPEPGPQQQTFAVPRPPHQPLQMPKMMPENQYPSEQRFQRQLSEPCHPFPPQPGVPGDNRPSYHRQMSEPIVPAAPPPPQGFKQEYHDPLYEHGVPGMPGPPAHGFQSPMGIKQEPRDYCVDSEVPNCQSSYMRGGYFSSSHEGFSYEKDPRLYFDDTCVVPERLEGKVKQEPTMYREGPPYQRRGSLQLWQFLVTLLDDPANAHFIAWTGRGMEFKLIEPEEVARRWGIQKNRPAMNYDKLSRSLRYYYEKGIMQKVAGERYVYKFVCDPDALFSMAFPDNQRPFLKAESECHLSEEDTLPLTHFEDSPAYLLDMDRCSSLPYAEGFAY
# How it was run: as §1
# HSF1 = HSF1 (Homo sapiens, UniProt Q00613 1-529); conditions: protein: recombinant; tags: N-terminal GST; chain copies: 3; dsDNA, one strand shown
# Chain of HSF1 (Q00613 whole entry): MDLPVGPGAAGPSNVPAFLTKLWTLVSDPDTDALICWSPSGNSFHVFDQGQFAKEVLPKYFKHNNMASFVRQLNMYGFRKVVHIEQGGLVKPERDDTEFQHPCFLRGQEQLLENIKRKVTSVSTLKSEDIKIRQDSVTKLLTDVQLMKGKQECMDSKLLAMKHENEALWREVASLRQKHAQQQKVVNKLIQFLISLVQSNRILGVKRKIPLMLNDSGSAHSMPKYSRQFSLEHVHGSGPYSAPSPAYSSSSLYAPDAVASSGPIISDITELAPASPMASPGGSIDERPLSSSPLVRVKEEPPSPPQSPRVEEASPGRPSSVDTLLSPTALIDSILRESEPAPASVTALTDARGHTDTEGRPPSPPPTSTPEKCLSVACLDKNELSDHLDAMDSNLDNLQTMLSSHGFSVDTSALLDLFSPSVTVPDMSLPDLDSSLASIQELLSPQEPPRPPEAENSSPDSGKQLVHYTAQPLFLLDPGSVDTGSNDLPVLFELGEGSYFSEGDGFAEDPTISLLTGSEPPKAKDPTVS
# How it was run: as §1
# SPIC = target: T2, SPIC (Homo sapiens, UniProt Q8N5J4 1-248); conditions: protein: recombinant; tags: N-terminal GST; dsDNA, one strand shown
# T2 sequence: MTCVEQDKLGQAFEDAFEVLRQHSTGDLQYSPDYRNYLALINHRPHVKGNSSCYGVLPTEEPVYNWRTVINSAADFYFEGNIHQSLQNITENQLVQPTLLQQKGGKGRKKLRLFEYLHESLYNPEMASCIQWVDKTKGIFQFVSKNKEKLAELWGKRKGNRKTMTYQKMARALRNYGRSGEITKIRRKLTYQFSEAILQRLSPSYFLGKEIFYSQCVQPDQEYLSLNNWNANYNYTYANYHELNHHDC
# How it was run: as §1
# ELF4 = ELF4 (Homo sapiens, UniProt Q99607 1-663); conditions: protein: recombinant; tags: N-terminal GST; dsDNA, one strand shown
# Chain of ELF4 (Q99607 whole entry): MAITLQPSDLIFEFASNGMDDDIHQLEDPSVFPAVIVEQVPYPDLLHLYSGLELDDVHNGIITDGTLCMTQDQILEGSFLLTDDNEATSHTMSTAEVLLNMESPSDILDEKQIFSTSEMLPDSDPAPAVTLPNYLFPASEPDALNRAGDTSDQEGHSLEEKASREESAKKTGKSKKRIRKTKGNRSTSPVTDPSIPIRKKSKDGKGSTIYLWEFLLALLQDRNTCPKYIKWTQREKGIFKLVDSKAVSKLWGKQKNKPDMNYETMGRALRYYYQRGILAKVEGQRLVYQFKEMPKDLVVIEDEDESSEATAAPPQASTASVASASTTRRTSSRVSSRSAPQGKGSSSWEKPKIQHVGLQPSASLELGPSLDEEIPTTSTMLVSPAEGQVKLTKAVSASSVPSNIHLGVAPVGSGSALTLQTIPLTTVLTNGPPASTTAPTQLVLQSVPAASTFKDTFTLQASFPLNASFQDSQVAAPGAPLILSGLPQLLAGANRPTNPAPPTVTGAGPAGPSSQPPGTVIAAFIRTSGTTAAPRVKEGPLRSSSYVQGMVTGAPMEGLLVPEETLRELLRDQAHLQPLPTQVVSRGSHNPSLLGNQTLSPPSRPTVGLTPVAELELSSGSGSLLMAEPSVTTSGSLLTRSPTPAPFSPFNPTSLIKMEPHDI
# How it was run: as §1
# ELK4 = target: T3, ELK4 (Homo sapiens, UniProt P28324-2 1-405); conditions: protein: recombinant; tags: N-terminal GST; dsDNA, one strand shown
# T3 sequence: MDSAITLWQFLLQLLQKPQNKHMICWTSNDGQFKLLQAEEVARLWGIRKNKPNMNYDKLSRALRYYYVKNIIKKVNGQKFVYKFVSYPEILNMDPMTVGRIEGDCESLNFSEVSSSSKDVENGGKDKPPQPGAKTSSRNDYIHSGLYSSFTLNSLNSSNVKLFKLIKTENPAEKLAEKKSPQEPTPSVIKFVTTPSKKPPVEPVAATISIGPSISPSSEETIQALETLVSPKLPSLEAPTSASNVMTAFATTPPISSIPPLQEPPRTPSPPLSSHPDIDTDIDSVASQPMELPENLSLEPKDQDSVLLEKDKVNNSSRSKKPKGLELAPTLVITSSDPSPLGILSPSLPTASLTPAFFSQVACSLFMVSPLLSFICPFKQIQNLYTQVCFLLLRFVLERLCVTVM
# How it was run: as §1
# ETV2 = target: T4, ETV2 (Homo sapiens, UniProt O00321 1-342); conditions: protein: recombinant; tags: N-terminal GST; dsDNA, one strand shown
# T4 sequence: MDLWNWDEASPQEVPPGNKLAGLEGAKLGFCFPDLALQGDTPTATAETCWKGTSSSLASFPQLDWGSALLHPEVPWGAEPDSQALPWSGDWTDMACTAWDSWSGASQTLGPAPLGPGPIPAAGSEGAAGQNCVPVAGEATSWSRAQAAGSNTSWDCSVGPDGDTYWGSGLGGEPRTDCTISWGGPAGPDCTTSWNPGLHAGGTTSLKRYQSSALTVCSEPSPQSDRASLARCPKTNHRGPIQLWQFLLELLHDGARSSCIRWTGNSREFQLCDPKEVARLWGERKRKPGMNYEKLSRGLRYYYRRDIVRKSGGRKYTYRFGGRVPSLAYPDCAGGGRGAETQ
# How it was run: as §1
# ELF3 = target: T5, ELF3 (Homo sapiens, UniProt P78545 1-371); conditions: protein: recombinant; tags: N-terminal GST; dsDNA, one strand shown
# T5 sequence: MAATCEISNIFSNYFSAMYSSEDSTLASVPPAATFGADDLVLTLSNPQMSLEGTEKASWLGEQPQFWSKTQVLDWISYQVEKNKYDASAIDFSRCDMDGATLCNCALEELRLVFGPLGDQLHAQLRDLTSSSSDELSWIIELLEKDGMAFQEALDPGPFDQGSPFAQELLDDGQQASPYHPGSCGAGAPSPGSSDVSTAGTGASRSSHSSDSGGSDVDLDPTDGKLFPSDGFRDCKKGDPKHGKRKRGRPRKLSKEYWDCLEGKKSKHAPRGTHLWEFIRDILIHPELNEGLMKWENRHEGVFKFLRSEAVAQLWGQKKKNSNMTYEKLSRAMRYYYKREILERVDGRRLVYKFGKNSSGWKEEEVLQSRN
# How it was run: as §1
# CRX = CRX (Homo sapiens, UniProt O43186 1-299); conditions: protein: recombinant; tags: N-terminal GST; dsDNA, one strand shown
# Chain of CRX (O43186 whole entry): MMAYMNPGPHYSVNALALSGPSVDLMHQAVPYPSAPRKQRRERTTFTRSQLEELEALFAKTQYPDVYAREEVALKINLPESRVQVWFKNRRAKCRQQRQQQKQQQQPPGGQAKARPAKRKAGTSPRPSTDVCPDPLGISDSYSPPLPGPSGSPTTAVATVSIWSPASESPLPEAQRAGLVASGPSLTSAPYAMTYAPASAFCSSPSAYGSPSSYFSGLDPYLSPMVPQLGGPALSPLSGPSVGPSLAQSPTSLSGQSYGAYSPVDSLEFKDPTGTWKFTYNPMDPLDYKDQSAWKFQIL
# How it was run: as §1
# ETV1 = ETV1 (Homo sapiens, UniProt P50549 1-477); conditions: protein: recombinant; tags: N-terminal GST; dsDNA, one strand shown
# Chain of ETV1 (P50549 whole entry): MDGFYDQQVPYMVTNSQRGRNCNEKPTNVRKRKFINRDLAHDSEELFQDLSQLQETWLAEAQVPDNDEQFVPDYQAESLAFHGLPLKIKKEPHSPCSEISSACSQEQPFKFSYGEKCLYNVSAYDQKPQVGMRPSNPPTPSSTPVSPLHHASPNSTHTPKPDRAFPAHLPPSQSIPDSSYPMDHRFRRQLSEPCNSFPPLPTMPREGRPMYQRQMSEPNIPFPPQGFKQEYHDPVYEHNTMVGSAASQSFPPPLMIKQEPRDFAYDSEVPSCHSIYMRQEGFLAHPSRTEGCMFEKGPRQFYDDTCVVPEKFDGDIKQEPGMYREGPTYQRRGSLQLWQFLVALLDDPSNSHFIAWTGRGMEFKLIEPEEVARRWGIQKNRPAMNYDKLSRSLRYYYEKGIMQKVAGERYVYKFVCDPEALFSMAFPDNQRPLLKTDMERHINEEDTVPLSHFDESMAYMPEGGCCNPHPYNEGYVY
# How it was run: as §1
# ERF = target: T6, ERF (Homo sapiens, UniProt P50548 1-548); conditions: protein: recombinant; tags: N-terminal GST; dsDNA, one strand shown
# T6 sequence: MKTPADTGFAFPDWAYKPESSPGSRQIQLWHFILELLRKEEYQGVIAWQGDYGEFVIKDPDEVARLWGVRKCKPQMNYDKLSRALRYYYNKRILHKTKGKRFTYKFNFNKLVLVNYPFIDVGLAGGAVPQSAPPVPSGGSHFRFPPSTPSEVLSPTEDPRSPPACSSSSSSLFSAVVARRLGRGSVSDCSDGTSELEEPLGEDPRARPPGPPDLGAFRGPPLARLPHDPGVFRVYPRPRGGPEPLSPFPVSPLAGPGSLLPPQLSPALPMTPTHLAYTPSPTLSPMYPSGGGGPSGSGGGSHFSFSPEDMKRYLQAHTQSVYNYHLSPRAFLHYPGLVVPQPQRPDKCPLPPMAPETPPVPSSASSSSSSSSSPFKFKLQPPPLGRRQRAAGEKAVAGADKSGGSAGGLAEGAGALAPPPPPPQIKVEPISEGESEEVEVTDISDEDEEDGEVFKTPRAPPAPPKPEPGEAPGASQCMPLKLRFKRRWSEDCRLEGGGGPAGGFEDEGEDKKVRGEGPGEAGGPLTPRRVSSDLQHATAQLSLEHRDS
# How it was run: as §1
# ETV3L = target: T7, ETV3L (Homo sapiens, UniProt Q6ZN32 1-361); conditions: protein: recombinant; tags: N-terminal GST; dsDNA, one strand shown
# T7 sequence: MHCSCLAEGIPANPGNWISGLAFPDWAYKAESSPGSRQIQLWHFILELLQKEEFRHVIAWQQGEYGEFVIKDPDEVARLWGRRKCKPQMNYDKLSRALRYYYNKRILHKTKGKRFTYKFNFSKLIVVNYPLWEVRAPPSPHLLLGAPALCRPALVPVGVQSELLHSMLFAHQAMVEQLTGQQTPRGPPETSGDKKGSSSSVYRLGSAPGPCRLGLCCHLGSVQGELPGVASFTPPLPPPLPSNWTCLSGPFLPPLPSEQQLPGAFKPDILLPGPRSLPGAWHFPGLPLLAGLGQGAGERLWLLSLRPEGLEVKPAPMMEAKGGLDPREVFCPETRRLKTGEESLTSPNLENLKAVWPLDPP
# How it was run: as §1
# ETS2 = target: T8, ETS2 (Homo sapiens, UniProt P15036 1-469); conditions: protein: recombinant; tags: N-terminal GST; dsDNA, one strand shown
# T8 sequence: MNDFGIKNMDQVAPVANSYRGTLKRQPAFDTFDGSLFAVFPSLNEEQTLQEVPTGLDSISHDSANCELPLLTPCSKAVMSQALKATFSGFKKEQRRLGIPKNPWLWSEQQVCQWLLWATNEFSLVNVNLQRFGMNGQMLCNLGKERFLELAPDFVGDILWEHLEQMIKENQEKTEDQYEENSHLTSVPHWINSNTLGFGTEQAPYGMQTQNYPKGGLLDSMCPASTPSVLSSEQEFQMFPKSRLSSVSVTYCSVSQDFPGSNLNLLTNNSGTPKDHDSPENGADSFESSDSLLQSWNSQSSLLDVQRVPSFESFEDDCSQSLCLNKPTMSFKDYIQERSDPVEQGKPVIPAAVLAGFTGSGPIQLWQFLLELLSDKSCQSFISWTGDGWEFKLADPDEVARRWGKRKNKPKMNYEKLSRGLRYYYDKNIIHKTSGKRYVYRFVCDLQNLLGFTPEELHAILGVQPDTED
# How it was run: as §1
# SPDEF = target: T9, SPDEF (Homo sapiens, UniProt O95238 1-335); conditions: protein: recombinant; tags: N-terminal GST; dsDNA, one strand shown
# T9 sequence: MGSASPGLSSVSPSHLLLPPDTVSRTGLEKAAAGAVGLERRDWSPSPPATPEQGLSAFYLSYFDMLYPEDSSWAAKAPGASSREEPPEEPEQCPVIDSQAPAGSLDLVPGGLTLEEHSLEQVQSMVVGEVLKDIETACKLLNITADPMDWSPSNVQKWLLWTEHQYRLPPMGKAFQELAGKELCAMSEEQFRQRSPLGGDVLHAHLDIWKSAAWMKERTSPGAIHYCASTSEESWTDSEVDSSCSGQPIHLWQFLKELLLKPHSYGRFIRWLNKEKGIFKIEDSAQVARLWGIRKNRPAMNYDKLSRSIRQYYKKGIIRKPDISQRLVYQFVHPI
# How it was run: as §1
# ETV7 = target: T10, ETV7 (Homo sapiens, UniProt Q9Y603 1-341); conditions: protein: recombinant; tags: N-terminal GST; dsDNA, one strand shown
# T10 sequence: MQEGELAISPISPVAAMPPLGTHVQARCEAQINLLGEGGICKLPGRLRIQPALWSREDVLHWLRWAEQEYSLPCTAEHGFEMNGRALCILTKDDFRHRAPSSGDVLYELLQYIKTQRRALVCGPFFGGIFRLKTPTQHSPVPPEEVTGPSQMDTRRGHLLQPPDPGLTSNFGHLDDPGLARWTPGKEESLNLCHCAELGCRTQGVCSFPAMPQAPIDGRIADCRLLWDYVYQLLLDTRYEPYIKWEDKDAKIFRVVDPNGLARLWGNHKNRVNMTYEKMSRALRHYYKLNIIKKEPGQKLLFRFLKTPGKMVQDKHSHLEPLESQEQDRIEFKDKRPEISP
# How it was run: as §1
# ELF5 = target: T11, ELF5 (Homo sapiens, UniProt Q9UKW6-2 1-255); conditions: protein: recombinant; tags: N-terminal GST; dsDNA, one strand shown
# T11 sequence: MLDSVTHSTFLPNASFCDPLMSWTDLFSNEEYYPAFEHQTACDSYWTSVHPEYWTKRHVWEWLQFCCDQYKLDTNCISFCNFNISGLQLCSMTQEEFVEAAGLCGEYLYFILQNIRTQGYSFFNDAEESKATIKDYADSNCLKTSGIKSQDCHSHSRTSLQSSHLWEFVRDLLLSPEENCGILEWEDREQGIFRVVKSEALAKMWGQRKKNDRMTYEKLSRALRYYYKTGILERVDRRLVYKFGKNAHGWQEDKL
# How it was run: as §1
# ETV3 = target: T12, ETV3 (Homo sapiens, UniProt P41162-2 1-143); conditions: protein: recombinant; tags: N-terminal GST; dsDNA, one strand shown
# T12 sequence: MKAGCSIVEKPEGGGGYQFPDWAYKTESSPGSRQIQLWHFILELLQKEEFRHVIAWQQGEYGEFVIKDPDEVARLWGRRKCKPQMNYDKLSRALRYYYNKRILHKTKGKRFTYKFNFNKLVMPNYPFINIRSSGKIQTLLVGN
# How it was run: as §1
# ETV6 = ETV6 (Homo sapiens, UniProt P41212 1-452); conditions: protein: recombinant; tags: N-terminal GST; dsDNA, one strand shown
# Chain of ETV6 (P41212 whole entry): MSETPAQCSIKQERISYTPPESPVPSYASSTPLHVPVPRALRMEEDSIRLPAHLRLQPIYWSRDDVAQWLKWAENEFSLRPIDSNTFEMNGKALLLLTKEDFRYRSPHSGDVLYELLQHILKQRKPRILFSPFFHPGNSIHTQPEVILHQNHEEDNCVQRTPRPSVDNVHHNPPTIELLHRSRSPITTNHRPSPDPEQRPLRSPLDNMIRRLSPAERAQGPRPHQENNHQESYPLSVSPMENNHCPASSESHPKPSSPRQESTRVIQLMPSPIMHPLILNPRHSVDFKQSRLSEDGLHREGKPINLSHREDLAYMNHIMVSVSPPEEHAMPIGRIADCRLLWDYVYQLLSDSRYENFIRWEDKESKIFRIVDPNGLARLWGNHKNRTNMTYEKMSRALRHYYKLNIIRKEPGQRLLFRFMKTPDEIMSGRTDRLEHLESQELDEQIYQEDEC
# How it was run: as §1
sequence,measurement,setting,value
CTTCTG,binding signal,FEV,"1.23 fold enrichment (6-mer frequency, TF over GST control)"
same,binding signal,ETV5,"1.35 fold enrichment (6-mer frequency, TF over GST control)"
same,binding signal,HSF1,"2.07 fold enrichment (6-mer frequency, TF over GST control)"
same,binding signal,SPIC,"1.39 fold enrichment (6-mer frequency, TF over GST control)"
same,binding signal,ELF4,"1.42 fold enrichment (6-mer frequency, TF over GST control)"
same,binding signal,ELK4,"1.57 fold enrichment (6-mer frequency, TF over GST control)"
same,binding signal,ETV2,"1.32 fold enrichment (6-mer frequency, TF over GST control)"
same,binding signal,ELF3,"1.29 fold enrichment (6-mer frequency, TF over GST control)"
same,binding signal,CRX,"1.49 fold enrichment (6-mer frequency, TF over GST control)"
same,binding signal,ETV1,"1.22 fold enrichment (6-mer frequency, TF over GST control)"
same,binding signal,ERF,"1.28 fold enrichment (6-mer frequency, TF over GST control)"
same,binding signal,ETV3L,"1.47 fold enrichment (6-mer frequency, TF over GST control)"
same,binding signal,ETS2,"1.34 fold enrichment (6-mer frequency, TF over GST control)"
same,binding signal,SPDEF,"1.26 fold enrichment (6-mer frequency, TF over GST control)"
same,binding signal,ETV7,"1.2 fold enrichment (6-mer frequency, TF over GST control)"
same,binding signal,ELF5,"1.39 fold enrichment (6-mer frequency, TF over GST control)"
same,binding signal,ETV3,"1.28 fold enrichment (6-mer frequency, TF over GST control)"
same,binding signal,ETV6,"1.38 fold enrichment (6-mer frequency, TF over GST control)"
